Integrin act MD = activators of alpha7 integrin expression for muscular dystrophy; alpha7betagal myoblasts, beta-gal FDG fluorescence, 48 h; AID 624291; Potency, µM (titrated, usually from 38.3 µM), most hits filed as activators; 0.064% of 350,000 active; note: nearly all actives have a fitted effect of over 60% in size
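alpha7betagal+/- myoblasts (passage 13, 250/well) treated 48 h at 37C with compounds at 1:260 dilution of DMSO stock. Lysed, then beta-galactosidase activity read as FDG fluorescence (ex 480/em 540) after 30 min, with pre-read for autofluorescence.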
Mito fusion yeast = inhibitors of mitochondrial division or activators of mitochondrial fusion | S. cerevisiae fusion-defective mutant growth rescue, CellTiterGlo 48 h | Potency, µM (series often up to 46.1 µM), usual class: activators | 0.23% of 320,000 active | AID 485298; note: nearly all actives have a fitted effect of over 45% in size
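Read-out: ATP-based luminescence (CellTiterGlo, 10 min ambient) reporting growth of fusion-defective ts yeast after 48 hours at 37C on glycerol/ethanol YPEG medium in the presence of compound.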
MCF10A rerep = DNA re-replication induction in MCF 10a cells. MCF 10A DNA re-replication, Hoechst nuclear intensity, 48 h. Potency, µM (series often up to 46.1 µM), most hits filed as activators. 2.9% of 350,000 active. AID 624296; note: nearly all actives have a fitted effect of over 50% in size
SW480 rereplic = induces DNA re-replication in SW480 colon adenocarcinoma cells | SW480 DNA re-replication, Hoechst DNA content imaging, 48 h | Potency, µM (doses to about 46.1 µM), most hits filed as activators | 1.8% of 340,000 active; note: nearly all actives have a fitted effect of over 55% in size
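Per well, 250 cells were exposed to pinned compound for 48 hr. Nuclear DNA was visualised with Hoechst (40 min, 37 C) and total object intensity recorded by fluorescence scanning.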
AT treatment = potential ataxia-telangiectasia treatments restoring KAP-1 phosphorylation | Potency, µM (titrated, usually from 57.5 µM), usual class: activators | F2112 A-T fibroblasts, KAP-1 phosphorylation AlphaLISA; neocarzinostatin DNA damage 30 min before lysis | 0.19% of 320,000 active | AID 485349; note: nearly all actives have a fitted effect of over 45% in size
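hTERT-immortalized A-T patient fibroblasts (F2112), 500 cells/well in OPTI-MEM, 1% FBS, got compounds for 60 min, then NCS for 30 min at 37C. Lysates were then assayed for phospho-KAP-1 by AlphaLISA (anti-pKAP1 donor, anti-KAP1 acceptor beads), 6 hr at 25C.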
A number is an active result; . = inactive; ? = inconclusive; / = not tested or not shown; [ ] = dose if it differs, or a comment. An excerpt weighted towards active compounds, which were near 4.2% of everything screened. Calls come from the whole dose curve; as a rule, active = well fitted activation curve with a large enough effect; inconclusive = small, poorly fitted or top-dose-only effect; inactive = no such curve, though single readings can be large or run the other way.

SMILES	Integrin act MD	Mito fusion yeast	MCF10A rerep	SW480 rereplic	AT treatment
CC(c1ccccc1)C1CC(=O)N(Cc2ccccc2)C1=O (stereo not given)	.	.	.	.	.
N#Cc1c(N)n(-c2ccccc2N)c2nc3ccccc3nc12	.	.	.	?	.
COc1cc(OC)c2c(-c3cccc(-c4ccc(CO)cc4)c3)cc(=O)oc2c1	.	/	?	0.73µM	.
CN(CC(=O)Nc1ccccc1Cl)C(=O)Cn1nnc(-c2ccc(F)cc2)n1	.	.	.	.	.
C=CC[C@H](CC(=O)N(CCO)Cc1ccccc1)C(=O)N[C@@H](COC(=O)[C@H](CC=C)CC(=O)OC(C)(C)C)Cc1c[nH]c2ccccc12	.	/	23µM	.	.
CC(=O)Oc1ccc(-c2csnn2)cc1	.	.	.	.	.
CN1C(=O)[C@H]2[C@@H](c3ccc(C(F)(F)F)cc3)N[C@]3(CCCN(CC4CCCCC4)C3=O)[C@H]2C1=O	.	/	/	/	/
Nc1nc2c(s1)CCc1ccccc1-2	.	.	.	.	.
COc1ccc(S(=O)(=O)NCc2ccncc2)cc1NC(=O)c1ccc(Cl)cc1	.	.	.	.	.
CC(C)C[C@@H](CNCC(=O)[C@H](CC(C)C)NC(=O)c1[nH]cnc1C(=O)N[C@@H](C)CN)NC(=O)c1nc[nH]c1C(=O)N[C@@H](CC(=O)O)C(=O)O	.	/	.	.	/
Cc1ccc(C2=NOC(=O)/C2=C\C=C\c2ccccc2)cc1	.	.	5.2µM	?	.
C=CC[C@@H](CC(=O)N(CCO)Cc1ccccc1)C(=O)N[C@H](COC(=O)[C@@H](CC=C)CC(=O)OC(C)(C)C)Cc1c[nH]c2ccccc12	.	/	10µM	.	.
COc1cc(OC)nc(Oc2ccccc2C(=O)Oc2cccc(C)c2)n1	.	.	.	.	.
COC(=O)c1sc(NC(=O)CSc2nnnn2C)nc1C	.	.	.	.	.
C=CCn1c(NCCc2ccccc2)nc2c1c(=O)n(C)c(=O)n2C	.	.	.	.	.
Cc1nc(NC(=O)c2ccc(Cl)cc2)sc1Cc1ccc2c(c1)OCO2	.	.	2.9µM	5.8µM	.
O=C(NCCCOc1cccc(CN2CCCCC2)c1)c1ccc(Cl)c(Cl)c1	.	.	?	29µM	.
CC[C@H](C)[C@H]1CNC(=O)C(=O)N1CC1CCN(CCCc2ccc(OC)c(OC)c2)CC1	.	/	.	?	/
CCOc1ccc2nc3cc(NCc4ccc(OC)cc4)ccc3c(N)c2c1	.	.	14.6µM	?	.
CC1CN(C(=O)c2cc3c(=O)n4ccccc4nc3s2)CC(C)O1 (stereo not given)	.	.	.	.	.
CC(C)OCCCNC(=O)c1c(N)n(/N=C/c2cccs2)c2nc3ccccc3nc12	.	.	8.2µM	?	.
COc1ccc(C2=[N+](C)CCn3cccc32)c(OC)c1	.	.	?	0.52µM	.
O=[N+]([O-])c1cc(F)c2cccnc2c1O	.	.	?	?	.
O=C(c1ccc(Cl)c(Cl)c1)N1CCC(=O)N(C(COCc2cccc(Cl)c2)Cc2ccccc2)CC1 (stereo not given)	.	35µM	23µM	?	.
O=C(c1ccco1)N1CCN(C2CN(Cc3ccc([N+](=O)[O-])cc3)S(=O)(=O)C2)CC1 (stereo not given)	.	/	/	/	/
SMILES	Integrin act MD	Mito fusion yeast	MCF10A rerep	SW480 rereplic	AT treatment
Cc1cc(C)cc(NC(=O)c2cc3c(=O)n4ccccc4nc3s2)c1	?	.	?	9.2µM	.
Nc1nc(SCc2ccc(Br)cc2)c2ncn(C3OC(CO)C(O)C3O)c2n1 (stereo not given)	.	/	.	.	/
Cc1ccc(S(=O)(=O)CCc2nc3ccccc3n2CCC#N)cc1	.	.	18µM	?	.
CCCSc1nnc2c(n1)OC(c1ccc(OCC(=O)O)cc1)Nc1ccccc1-2 (stereo not given)	/	.	/	/	/
O=C(Nc1ccc(Cl)c(Cl)c1)N(CCCN1CCOCC1)Cc1cccs1	.	.	.	.	.
O=C1N=C2N(CCN3CCCCC3)c3ccccc3N2/C1=C\c1ccc([N+](=O)[O-])s1	.	/	18µM	?	/
CC1CN(CC(O)COc2ccc(C(C)C)cc2)CC(C)O1 (stereo not given)	.	.	.	.	.
Cc1ccc(S(=O)(=O)N2CCCCC2)cc1NC(=O)c1cnccn1	.	.	.	.	.
Cc1cc(-c2nnc(SCC(=O)N3C(C)CCCC3C)o2)no1 (stereo not given)	.	.	?	6.5µM	.
COC(=O)c1c(NC(=O)CC2SC(N)=NC2=O)sc2c1CCC(C)C2 (stereo not given)	.	.	?	.	.
COC(=O)/C=C\C(C#N)(C#N)N=Cc1ccc(OC)cc1	.	/	13µM	6.5µM	/
c1ccc(N(c2ccccc2)c2nc(-n3ccnc3)nc(-n3ccnc3)n2)cc1	.	.	20µM	.	.
Cc1nc(NC(=O)/C=C/c2ccccc2)sc1C(=O)Nc1ccccc1	.	.	20.6µM	?	.
COc1cccc(NC(=O)CSc2nc3ccccc3c3nc4ccccc4n23)c1	.	.	?	.	.
COC(=O)Nc1nc2c(s1)CCCC2	.[7.66 µM]	.	.	.	.
C(=C\c1nc(N2CCCCCC2)c2ccccc2n1)/c1ccccc1	.	.	21µM	?	.
CC(C)OC(=O)n1c(=S)oc2ccccc21	.	.	4.6µM	?	/
O=C(Cc1ccc(NC(=O)C2CCN(C(=O)C3CC3)CC2)cc1)Nc1cccc(C(=O)N2CCCCC2)c1	.	/	.	.[9.22 µM]	/
COc1ccc([C@H]2CC(=O)C=C(c3cc(C)ccc3OC)C2)cc1	.	.	?	16µM	.
CCN(Cc1ccc(OC)c(COC)c1)CC1CCCN(CCc2cccc(OC)c2)C1 (stereo not given)	.	.	.	.	.
CCC(C)(C)C1CCc2c(sc(NC(=O)c3cccs3)c2C(N)=O)C1 (stereo not given)	.	.	.	?	.
COc1ccc(C(=O)NC(C(=O)NCc2ccccc2OC)C(C)C)cc1 (stereo not given)	.	.	0.92µM	.	.
CC1CCN(C(=O)/C=C/c2ccc(C(C)(C)C)cc2)CC1	.	.	18.4µM	.	.
COc1cccc(/C=N/NC(=O)C[n+]2ccccc2)c1O	.	.	?	?	.
CC(Oc1ccc(Cl)cc1Cl)C(=O)OCC(=O)c1c(N)n(C)c(=O)n(C)c1=O (stereo not given)	.	.	.	.	.
Cc1ccc(S(=O)(=O)Nc2ccc(-c3nc4ccc(C)cc4s3)cc2)cc1	.	.	23µM	?	.
COc1ccc(/C=C2/CCCC(CN(C)C)C2=O)cc1 (stereo not given)	.	/	2.9µM	9.2µM	/
